The results in this text go back to PubChem BioAssay (EPA / NIEHS).

The structures appear in SMILES notation. Records with an inconclusive call do not appear. Where a structure was tested more than once in an assay, its records may differ in their call. Activity calls are given as the source filed them. The calls were made as follows: active = hit-call score of the fitted dose curve at least 0.9, where 1 is the maximum; inconclusive = response in the unintended direction; inactive = score below 0.9.

Sequence of Peroxisome proliferator-activated receptor gamma (Homo sapiens) (P37231 whole entry, looked up): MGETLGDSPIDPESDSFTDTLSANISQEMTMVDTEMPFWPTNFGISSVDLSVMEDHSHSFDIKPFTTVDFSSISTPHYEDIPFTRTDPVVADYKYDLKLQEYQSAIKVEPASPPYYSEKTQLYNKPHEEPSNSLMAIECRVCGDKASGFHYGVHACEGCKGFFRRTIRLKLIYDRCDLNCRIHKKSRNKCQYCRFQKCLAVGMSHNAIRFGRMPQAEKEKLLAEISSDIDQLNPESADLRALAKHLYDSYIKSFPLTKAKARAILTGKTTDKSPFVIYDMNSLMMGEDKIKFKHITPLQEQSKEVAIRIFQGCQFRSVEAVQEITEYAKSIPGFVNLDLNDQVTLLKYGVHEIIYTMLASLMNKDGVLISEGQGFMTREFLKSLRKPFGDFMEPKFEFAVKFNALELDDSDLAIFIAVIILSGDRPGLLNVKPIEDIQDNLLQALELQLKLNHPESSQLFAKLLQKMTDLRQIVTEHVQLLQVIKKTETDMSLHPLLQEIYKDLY

The target of this experiment is Peroxisome proliferator-activated receptor gamma (Homo sapiens) (UniProt P37231). The experiment can be described thus: NVS_NR_hPPARg: NovaScreen (NVS) Nuclear Receptor Binding Assay for human Peroxisome Proliferator-activated Receptor gamma (PPARg) (AID 2283370). Here is the method:
NVS_NR_hPPARg is a biochemical, single-readout assay that uses extracted gene-proteins in a cell-free assay. Measurements were taken 2 hours after chemical dosing in a 384-well plate.NVS_NR_hPPARg is one of one assay component(s) measured or calculated from the NVS_NR_hPPARg assay. It is designed to make measurements of fluorescent polarization, a form of binding reporter, as detected with fluorescence polarization signals by Fluorescence Polarization technology.Data from the assay component NVS_NR_hPPARg was analyzed into 1 assay endpoint. This assay endpoint, NVS_NR_hPPARg, was analyzed in the positive analysis fitting direction relative to DMSO as the negative control and baseline of activity. Using a type of binding reporter, loss-of-signal activity can be used to understand changes in the binding as they relate to the gene PPARG. Furthermore, this assay endpoint can be referred to as a primary readout, because the performed assay has only produced 1 assay endpoint. To generalize the intended target to other relatable targets, this assay endpoint is annotated to the nuclear receptor intended target family, where the subfamily is non-steroidal.
Binding assays used specific radioligands (tritiated, iodinated) with non-radioactive competitive displacement ligands in agonist or antagonist protocols (as indicated) and various reference compounds and inhibitors to titrate specific binding to receptors and transporters. Most enzyme assays (CYPs, kinases, phosphatases, proteases, HDACs) used recombinant protein and specific substrates (fluorescence mostly, some colorimetric and radioactive) and inhibitors, followed by a biochemical separation of substrate and product. All assays for the biochemical HTS were initially run in duplicate at a single concentration (10 uM for CYP450 assays and 25 uM for all others). […] Each assay was run with positive and negative controls, and concurrent controls on every plate. The follow-up (secondary) screen tested active chemical-pairs in concentration series, as well as a few additional assays not tested in the primary screen, some selected negative inactives, and several cases re-run in the concentration series for confirmatory purposes.
Regarding `CCc1cc(Cc2cc(CC)c(N)c(CC)c2)cc(CC)c1N`, the call was inactive and the half-maximal activity concentration (AC50) is 14.2 µM (active).

For `CC(=O)CCC(C)C`, the compound was classed as inactive.

On to `CC(C)Nc1ccc(NC(C)C)c2c1C(=O)c1ccccc1C2=O`, for which the compound was called inactive.

As to `CCCCCCCC/C=C\CCCCCCCC(=O)OCC(O)CO` (stereo not drawn), the result was inactive.

For the compound `CCCCCCCCn1sc(Cl)c(Cl)c1=O`, the compound was called inactive.

As for `COCCOCCC[Si](C)(O[Si](C)(C)C)O[Si](C)(C)C`, the compound was classed as inactive.

Take `CCCCCCCCCc1ccc(OCCO)cc1`: the outcome was inactive.

Take `CCN=C1C=CC(=C(c2ccc(N(CC)CC)cc2)c2ccc(N(CC)CC)cc2)c2ccccc21`: the call was inactive.

With `CC(C)(C)c1cc(Cc2cc(C(C)(C)C)c(O)c(C(C)(C)C)c2)cc(C(C)(C)C)c1O`, the result was inactive.

As for `CCCCCCCCCCCCC[N+](C)(C)Cc1ccccc1`, the outcome was inactive.

Take `CCOC(OCC)OCC`: the outcome was inactive.

As for `Cc1ccc([N+](=O)[O-])c(C)c1`, the call was inactive.
